Most compounds without a hit are left out; they make up all but 5.4% or so of the library.
HSF1 inh = HSF1 inhibition; hit rate 0.77% among 300,000; activity change, negative = inhibition, % at 7.5 µM (by protocol); NIH3T3-HGL HSE-luciferase, MG132-induced, luminescence 8 h; hits give low values;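 active means more than half of replicate wells show activity change below -50%, luminescence cut by over half; inconclusive means some wells, but at most half, below -50%; inactive means no replicate well below -50%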;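 further: luciferase reports HSF-1 transcriptional activity via heat shock element; 0% = median of DMSO wells and -100% = zero luminescence signal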
DAX1 inh = inhibits human nuclear receptor DAX1; AID 504766; HEK293 Gal4-DAX1 luciferase reporter, luminescence; inhibition, % at 6.75 µM; hit rate 0.99% among 340,000;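 active means inhibition above the mean over all tested compounds plus 3 SD, cut at about 4.2% in these data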;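 further: 0% = DAX1-transfected cells with DMSO and 100% = empty-vector control cells with DMSO; inhibition shows as a rise in luminescence from relieved DAX1 repression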
Target sequence (P51843 207-470 limits assumed): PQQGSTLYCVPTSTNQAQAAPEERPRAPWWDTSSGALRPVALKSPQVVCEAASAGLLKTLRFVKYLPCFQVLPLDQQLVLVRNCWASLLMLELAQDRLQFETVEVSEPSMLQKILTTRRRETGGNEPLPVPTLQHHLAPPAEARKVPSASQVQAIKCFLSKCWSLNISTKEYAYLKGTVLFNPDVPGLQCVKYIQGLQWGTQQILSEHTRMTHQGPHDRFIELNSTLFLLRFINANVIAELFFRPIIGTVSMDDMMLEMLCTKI
AHR activator = activators of human aryl hydrocarbon receptor | P35869 | activation, % at 5 µM | AHR-responsive luciferase reporter cells, luminescence | hit rate 2.5% among 320,000; in the data active means activation above about 47%;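 further: 0% = vehicle wells and 100% = reference agonist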
FXN GAA850 act = activators of GAA850 frataxin (FXN) promoter; HEK293 lucGAA850 FXN promoter luciferase reporter, 24 h; percent of 10 µM SAHA response; activation, % at 6 µM; hit rate 0.56% among 360,000; AID 540364;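 active means activation above the average of all compounds screened plus 3 SD, cutoff fixed separately per campaign, cut at about 7.5% in these data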;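 further: 0% = DMSO wells and 100% = 10 µM SAHA wells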
HSF1 activator = increases HSF-1 driven luciferase reporter signal; NIH3T3-HGL HSF-1 luciferase reporter, MG132, 8 h; 100% = twice DMSO control signal; activation, % at 9 µM; hit rate 1.7% among 300,000; AID 504408;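 active means mean replicate activation of at least 50% with a set share of replicates each reaching 50%; inconclusive means only one of those two conditions met; inactive means mean below 50% and too few replicates reaching it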;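 further: 0% = median of the neutral control wells and 100% = twice that signal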
* marks the source's active call; other numbers are inactive results; ? = inconclusive; nt = no result shown.

SMILES	HSF1 inh	DAX1 inh	AHR activator	FXN GAA850 act	HSF1 activator
CCC(COC)NC(=O)CCc1nnc(Cc2cccc(C(F)(F)F)c2)o1 (stereo not given)	39	2	4	2	54*
CC(C)(C)c1ccc(C(=O)O/N=C(\N)c2ccccc2)cc1	-93*	-3	10	-14	-95
Cc1cccc(C(C)C)c1NC(=O)COC(=O)c1cccc(S(=O)(=O)N2CCc3ccccc3C2)c1	17	1	0	-2	56*
COc1ccc2c(-c3cc4ccc(OCc5ccc(F)cc5)cc4oc3=O)cc(=O)oc2c1	8	-1	-2	0	31
Cc1ccc(C(=O)NC(=S)Nc2cccnc2Cl)cc1	33	1	-2	4	65*
CCOc1ccc(OCCC(=O)OCC(=O)Nc2ccc(N3CCOCC3)cc2)cc1	-3	0	3	-2	-4
Cc1ccc(NC(=O)COc2ccc(Br)cc2CO)cc1S(=O)(=O)N1CCOCC1	nt	-1	0	-3	nt
CCOc1ccc2oc(C(=O)OC(C(=O)NC(N)=O)C(C)C)c(C)c2c1 (stereo not given)	7	0	5	4	16
CC1(C(=O)NS(=O)(=O)c2ccccc2Cl)CCN1C(=O)C1(c2ccc(Cl)cc2)CCC1 (stereo not given)	nt	nt	nt	0	nt
OC(c1ccc(F)c(F)c1)c1nc(-c2ccoc2)cs1 (stereo not given)	nt	nt	nt	2	nt
O=C(Cn1cnc2ccc(Cl)cc2c1=O)NC1CCS(=O)(=O)C1 (stereo not given)	nt	-1	nt	1	nt
Cc1cc(C)cc(C(=O)NCC(=O)OCC(=O)Nc2cccnc2Cl)c1	-7	0	4	0	-4
CC1(C)Cc2c(sc3[nH]c(=S)n(Cc4ccco4)c(=O)c23)CO1	23	0	0	0	40
COc1ccccc1NC(=O)CSc1nnc(-c2ccccc2)o1	16	5.2*	4	0	29
CC(C)(C)C1(O)CC(C(F)(F)F)=NN1C(=O)CCCc1ccccc1 (stereo not given)	-7	4.6*	7	0	-10
Cc1ccc(C(=O)Cn2nc(C(=O)O)c3ccccc3c2=O)cc1C	28	3	1	-1	64*
COc1ccc(-n2nc([N+](=O)[O-])c(=NCCC3=CCCCC3)n2O)cc1	11	0	14	5	10
O=C(Nc1ccc(S(=O)(=O)NCC2CCCO2)cc1)c1ccccc1 (stereo not given)	-65*	0	2	-2	-72
COC(=O)c1sc(-c2ccc(Cl)cc2)cc1NC(=O)/C=C/C(=O)O	42	0	0	-1	66*
O=C(c1ccccc1)c1ccc2c(c1)OCCCO2	14	4.6*	-2	3	19
COCCNC(=O)c1cccc(OC2CCN(Cc3ccc(Cl)c(F)c3)CC2)c1	18	-1	1	1	?
Cc1cc(=O)[nH]c(SCC(=O)N2CCN(S(=O)(=O)c3ccccc3)C2)n1	4	0	-2	1	21
O=C(Nc1ccc2nc3ccccc3nc2c1)c1ccccc1	40	1	7	6	81*
Cc1ccc(Cn2cc(S(=O)(=O)c3ccc(C(C)C)cc3)c(=O)c3cc4c(cc32)OCO4)cc1	45	0	1	4	64*
O=C(Cc1ccccc1F)Nc1nc(-c2cccs2)cs1	52	2	-15	0	66*
SMILES	HSF1 inh	DAX1 inh	AHR activator	FXN GAA850 act	HSF1 activator
CCN=C1S/C(=C\c2ccc(-c3cccc(C(=O)O)c3)o2)C(=O)N1CC	-52*	0	9	8.4*	-57
Cc1c(C(=O)Nc2cnccn2)oc2ccccc12	5	3	93*	-1	8
CCOC(=O)c1c(NCCN(C)C)c2ccccc2[nH]c1=O	-6	4	2	-1	16
OCCCNc1nc(-c2ccccc2)nc2c1oc1ccccc12	-2	1	50*	0	10
Cc1ccc(-c2nc(CSCC(=O)NCC3CCCO3)c(C)o2)cc1 (stereo not given)	11	1	3	3	20
COc1cc(NS(=O)(=O)c2ccc(NC(=O)COc3ccccc3C)cc2)nc(OC)n1	2	0	-1	1	-7
COc1ccc(C(=O)Nc2ccc(S(=O)(=O)N(C)c3ccccc3)cc2)cc1	8	-2	7	2	28
C=CCSc1nc2sc3c(c2c(=O)n1CC)CCc1ccccc1-3	2	0	56*	2	10
COc1cccc(NC(=S)Nc2cc(C)cc(C)n2)c1	21	5.3*	66*	7	56*
COc1ccc(NC(=O)C(NCC(C)C)c2ccccc2)cc1Cl (stereo not given)	30	0	0	0	71*
CCN(CC(=O)NC(=O)NCc1ccccc1)Cc1ccccc1	2	1	0	1	-7
Cc1ccc(S(=O)(=O)N2CCOCC2)cc1NC(=O)CSCc1c(C)noc1C	nt	1	18	-2	nt
CCOC(=O)c1c(S(=O)(=O)NCc2ccco2)c(C)n(C)c1C	-5	0	2	3	0
O=C1COc2ccc(OCc3ccc(F)cc3)cc21	34	1	-3	2	54*
CCc1noc(C)c1C(=O)Nc1sc(C(=O)N(C)C)c(C)c1C#N	0	0	2	1	-10
O=C(Nn1cnnc1)c1cc(Br)ccc1Cl	-3	1	-2	2	-4
O=C(c1cc(-c2cccnc2)nc2ccccc12)N1CCN(S(=O)(=O)c2ccc(Cl)s2)CC1	nt	0	nt	-1	nt
Cc1c(/C=N/NC(=O)c2ccccc2O)c2ccccn2c1C(=O)c1ccc(F)cc1	0	0	53*	1	0
O=C(COC(=O)c1n[nH]c2ccccc12)NC(=O)NC1CCCCC1	24	0	3	0	52*
COc1ccc(-c2cc(C(F)(F)F)c3c(n2)sc2c(O)cc(=O)[nH]c23)c(OC)c1	-6	1	70*	3	-2
C/C(=N\Nc1nc(C)cc(-c2ccccc2)n1)c1ccccc1	-6	3	40	1	-1
Cc1cc2c(=O)n(C)c(SCC(=O)Nc3ccccc3)nc2s1	-26	4.8*	11	-4	-32
CCOC(=O)C(C)(C)N(Cc1ccc(C)cc1)S(=O)(=O)c1ccc(Cl)c([N+](=O)[O-])c1	40	1	-2	1	?
CCCCNC(=O)c1cc2c(C)cc(C)cc2[nH]1	2	0	55*	0	13
O=C(CSc1ccc(-c2ccco2)nn1)c1ccccc1	9	0	1	6	7
SMILES	HSF1 inh	DAX1 inh	AHR activator	FXN GAA850 act	HSF1 activator
CCOC(=O)C1=C(C)NC(C)=C(C(=O)OCC)C1C(=O)O	nt	0	2	-1	nt
O=C(O)CN1C(=O)/C(=C\c2cc(Br)ccc2OCc2ccc(Cl)cc2Cl)SC1=S	4	-1	64*	2	36
COc1ccc(C(C)(C)C)cc1NC(=O)c1c(C)noc1C	-1	-1	81*	0	0
Nc1nc2c(s1)CCc1c-2cnn1-c1ccccc1	53	2	13	6	72*
COc1cccc(C=O)c1OCCCOc1cccc2cccnc12	43	2	10	4	53*
Clc1ccc(-c2csc(N3CCCCCC3)n2)cc1	-7	1	-9	3	0
O=C(NCc1ccccc1)c1c(Cl)nc(Cl)c(Cl)c1Cl	35	-4	-2	0	65*
COc1ccc(/C=N/NC(=O)c2cc(-c3ccc4c(c3)OCO4)n[nH]2)cc1OC	4	1	73*	2	6

Bioassay records: PubChem, several laboratories
